Data on 38 compounds can be found in PubChem BioAssay.

Active and inactive are the calls of the source.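 How the source made its calls, unless noted: active means compounds that lower survival of HCT116 colon cancer cells in the luminescence readout, no numeric limit stated; inactive means the rest.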

The nature of one experiment: HCT116 colon cancer cell growth inhibition, primary screen, CellTiter-Glo luminescence, NPC library (AID 1117342). Particulars: at 20 µM (top of the series). On the technique in general: Cellular ATP, detected with luciferase, serves as a proxy for viable cell number.
Consider `C[C@]12CCC(=O)C=C1CC[C@@H]1[C@@H]2[C@@H](O)C[C@@]2(C)[C@H]1CC[C@]2(O)C(=O)COP(=O)(O)O`, for which the inhibition of viability is -7.2% (inactive).

In the case of `CCCc1ncc(C[n+]2ccccc2C)c(N)n1`, the inhibition of viability was -12.5% (inactive).

For the compound `COc1cc(NS(=O)(=O)c2ccc(N)cc2)nc(OC)n1`, the inhibition of viability is -0.4% (inactive).

On to `Cc1cc(NC(=O)C2=C(O)c3ccccc3S(=O)(=O)N2C)no1`, for which the inhibition of viability is 4.6% (inactive).

For the compound `O=C(O)[C@@H](O)[C@H](O)[C@H](O)[C@@H](O)C(=O)O`, the inhibition of viability is 1.7% (inactive).

For `CN1CCOC(c2ccccc2)c2ccccc2C1` (stereo unspecified), the inhibition of viability was 12.4% (inactive).

For `Cc1cccc(N(C)C(=S)Oc2ccc3ccccc3c2)c1`, the inhibition of viability is 58.6% (active).

For the compound `O=C1c2ccccc2C(=O)C1c1ccccc1`, the inhibition of viability was -1% (inactive).

On to `Cc1onc(-c2ccccc2Cl)c1C(=O)N[C@@H]1C(=O)N2[C@@H]1SC(C)(C)[C@@H]2C(=O)O`, for which the inhibition of viability was 19.2% (inactive).

As for `CO[C@]12C[C@@H](COC(=O)c3cncc(Br)c3)CN(C)[C@@H]1Cc1cn(C)c3cccc2c13`, the inhibition of viability is 43.7% (inactive).

On to `Cc1ccccc1OCC(O)CO` (stereo unspecified), for which the inhibition of viability was -20.4% (inactive).

As for `Cc1ccc(C(C)C)cc2c(C)ccc1-2`, the inhibition of viability is 5.77% (inactive).

`O=C1C(=O)c2ccccc2C(O)=C1C1CCC(c2ccc(Cl)cc2)CC1` (stereo unspecified): the inhibition of viability was 97.1% (active).

As for `Cc1ccc2c(Cl)cc(Cl)c(O)c2n1`, the inhibition of viability was 2.45% (inactive).

With `NC(N)=NS(=O)(=O)c1ccc(N)cc1`, the inhibition of viability was -10.1% (inactive).

Consider `CCOc1ccc(NC(C)=O)cc1`, for which the inhibition of viability was -24.5% (inactive).

With `Cn1c(=O)c2c(ncn2CC(O)CO)n(C)c1=O` (stereo unspecified), the inhibition of viability is 7.4% (inactive).

For `Cc1cc(=O)n(-c2ccccc2)n1C`, the inhibition of viability was 1.15% (inactive).

As for `O=C(O)c1ccccc1Nc1cccc(C(F)(F)F)c1`, the inhibition of viability is 66.3% (active).

For `CC1=NN(c2ccccc2)C(=O)C1`, the inhibition of viability was 2.1% (inactive).

As for `Cc1c(C(=O)O)c(O)cc2c1C(=O)c1c(O)c([C@@H]3O[C@H](CO)[C@@H](O)[C@H](O)[C@H]3O)c(O)c(O)c1C2=O`, the inhibition of viability is 35% (inactive).

Take `CC(C)(Sc1cc(C(C)(C)C)c(O)c(C(C)(C)C)c1)Sc1cc(C(C)(C)C)c(O)c(C(C)(C)C)c1`: the inhibition of viability was 1.57% (inactive).

`CN1C(C(=O)Nc2ccccn2)=C(O)c2sccc2S1(=O)=O`: the inhibition of viability is 8.2% (inactive).

Consider `CCCCC(=O)O[C@]1(C(=O)CO)[C@@H](C)C[C@H]2[C@@H]3CCC4=CC(=O)C=C[C@]4(C)[C@@]3(F)[C@@H](O)C[C@@]21C`, for which the inhibition of viability was 12.9% (inactive).

For `COc1ccccc1OCC(O)CO` (stereo unspecified), the inhibition of viability is -1.2% (inactive).

As to `CCCCOc1cc(C(=O)NCCN(CC)CC)c2ccccc2n1`, the inhibition of viability was 45.3% (inactive).

Take `CC1(C)O[C@H]2CC(=O)OC[C@]23[C@H]2CC[C@@]4(C)[C@H](c5ccoc5)OC(=O)[C@H]5O[C@]54[C@]2(C)C(=O)C[C@@H]13`: the inhibition of viability was -6.9% (inactive).

Turning to `CC1=CC(=O)c2ccccc2C1=O`, the inhibition of viability is 37.5% (inactive).

Turning to `COc1ccc2c(c1)c(CC(=O)OCC(=O)O)c(C)n2C(=O)c1ccc(Cl)cc1`, the inhibition of viability is 12.8% (inactive).

Take `CC/C(=C(/CC)c1ccc(O)cc1)c1ccc(O)cc1`: the inhibition of viability was 94.3% (active).

With `COc1cc(C(=O)NCc2ccc(OCCN(C)C)cc2)cc(OC)c1OC`, the inhibition of viability was -8.75% (inactive).

As for `O=C1c2ccccc2C(=O)c2c1ccc(O)c2O`, the inhibition of viability was 9.2% (inactive).

As to `CCN(CC)CCOC(=O)C(c1ccccc1)c1ccccc1`, the inhibition of viability is 8.4% (inactive).

As to `CC1=C(C(=O)O)N2C(=O)[C@@H](NC(=O)[C@H](N)C3=CCC=CC3)[C@H]2SC1`, the inhibition of viability was 44% (inactive).

Regarding `NC(=O)NC1NC(=O)NC1=O` (stereo unspecified), the inhibition of viability is 8% (inactive).

For the compound `CC(C)NC[C@@H](O)COc1cccc2ccccc12`, the inhibition of viability is 0.8% (inactive).

As to `N=C(N)N`, the inhibition of viability was 1.3% (inactive).

With `CCOC(=O)[C@H](CCc1ccccc1)N[C@@H](C)C(=O)N1CCC[C@H]1C(=O)O`, the inhibition of viability was -3.77% (inactive).

A short description of the next experiment: CellTiter-Glo luminescent readout of SW480 viability loss, NPC library primary (AID 1117343;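 active means compounds that lower viability of the colon cancer cells in the luminescence readout, with no numeric limit stated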). Particulars: CellTiter-Glo luminescence; at 20 µM (top of the series).
As for `C[C@]12CCC(=O)C=C1CC[C@@H]1[C@@H]2[C@@H](O)C[C@@]2(C)[C@H]1CC[C@]2(O)C(=O)COP(=O)(O)O`, the viability decrease (inhibition) is -5.9% (active).

For the compound `CCCc1ncc(C[n+]2ccccc2C)c(N)n1`, the viability decrease (inhibition) is -33.4% (inactive).

For `COc1cc(NS(=O)(=O)c2ccc(N)cc2)nc(OC)n1`, the viability decrease (inhibition) is 8.4% (inactive).

For the compound `Cc1cc(NC(=O)C2=C(O)c3ccccc3S(=O)(=O)N2C)no1`, the viability decrease (inhibition) is -6% (inactive).

Take `O=C(O)[C@@H](O)[C@H](O)[C@H](O)[C@@H](O)C(=O)O`: the viability decrease (inhibition) is 57.2% (active).

Regarding `CN1CCOC(c2ccccc2)c2ccccc2C1` (stereo unspecified), the viability decrease (inhibition) is 40.1% (inactive).

`Cc1cccc(N(C)C(=S)Oc2ccc3ccccc3c2)c1`: the viability decrease (inhibition) is 35.1% (inactive).

Consider `O=C1c2ccccc2C(=O)C1c1ccccc1`, for which the viability decrease (inhibition) is 1.3% (inactive).

In the case of `Cc1onc(-c2ccccc2Cl)c1C(=O)N[C@@H]1C(=O)N2[C@@H]1SC(C)(C)[C@@H]2C(=O)O`, the viability decrease (inhibition) was -3.3% (inactive).

On to `CO[C@]12C[C@@H](COC(=O)c3cncc(Br)c3)CN(C)[C@@H]1Cc1cn(C)c3cccc2c13`, for which the viability decrease (inhibition) was 76.9% (active).

Regarding `Cc1ccccc1OCC(O)CO` (stereo unspecified), the viability decrease (inhibition) was 0.7% (inactive).

`Cc1ccc(C(C)C)cc2c(C)ccc1-2`: the viability decrease (inhibition) is -9.4% (inactive).

Regarding `O=C1C(=O)c2ccccc2C(O)=C1C1CCC(c2ccc(Cl)cc2)CC1` (stereo unspecified), the viability decrease (inhibition) is 144% (active).

For `Cc1ccc2c(Cl)cc(Cl)c(O)c2n1`, the viability decrease (inhibition) was 14.8% (inactive).

Take `NC(N)=NS(=O)(=O)c1ccc(N)cc1`: the viability decrease (inhibition) is 54.6% (active).

`CCOc1ccc(NC(C)=O)cc1`: the viability decrease (inhibition) was 104% (active).

With `Cn1c(=O)c2c(ncn2CC(O)CO)n(C)c1=O` (stereo unspecified), the viability decrease (inhibition) is 12.3% (inactive).

Consider `Cc1cc(=O)n(-c2ccccc2)n1C`, for which the viability decrease (inhibition) is 4% (inactive).

Consider `O=C(O)c1ccccc1Nc1cccc(C(F)(F)F)c1`, for which the viability decrease (inhibition) was 70.1% (active).

Take `CC1=NN(c2ccccc2)C(=O)C1`: the viability decrease (inhibition) was 33.2% (inactive).

As to `Cc1c(C(=O)O)c(O)cc2c1C(=O)c1c(O)c([C@@H]3O[C@H](CO)[C@@H](O)[C@H](O)[C@H]3O)c(O)c(O)c1C2=O`, the viability decrease (inhibition) is 53.2% (active).

Take `CC(C)(Sc1cc(C(C)(C)C)c(O)c(C(C)(C)C)c1)Sc1cc(C(C)(C)C)c(O)c(C(C)(C)C)c1`: the viability decrease (inhibition) is 9.4% (inactive).

Consider `CN1C(C(=O)Nc2ccccn2)=C(O)c2sccc2S1(=O)=O`, for which the viability decrease (inhibition) is 13.4% (inactive).

For the compound `CCCCC(=O)O[C@]1(C(=O)CO)[C@@H](C)C[C@H]2[C@@H]3CCC4=CC(=O)C=C[C@]4(C)[C@@]3(F)[C@@H](O)C[C@@]21C`, the viability decrease (inhibition) is -0.4% (inactive).

Regarding `COc1ccccc1OCC(O)CO` (stereo unspecified), the viability decrease (inhibition) was 17.6% (inactive).

On to `CCCCOc1cc(C(=O)NCCN(CC)CC)c2ccccc2n1`, for which the viability decrease (inhibition) was 49.2% (inactive).

For the compound `CC1(C)O[C@H]2CC(=O)OC[C@]23[C@H]2CC[C@@]4(C)[C@H](c5ccoc5)OC(=O)[C@H]5O[C@]54[C@]2(C)C(=O)C[C@@H]13`, the viability decrease (inhibition) is -12.1% (inactive).

`CC1=CC(=O)c2ccccc2C1=O`: the viability decrease (inhibition) was 122% (active).

Consider `COc1ccc2c(c1)c(CC(=O)OCC(=O)O)c(C)n2C(=O)c1ccc(Cl)cc1`, for which the viability decrease (inhibition) is 33.3% (inactive).

Regarding `CC/C(=C(/CC)c1ccc(O)cc1)c1ccc(O)cc1`, the viability decrease (inhibition) was 97.7% (active).

Take `COc1cc(C(=O)NCc2ccc(OCCN(C)C)cc2)cc(OC)c1OC`: the viability decrease (inhibition) was -11.4% (inactive).

In the case of `O=C1c2ccccc2C(=O)c2c1ccc(O)c2O`, the viability decrease (inhibition) is 112% (active).

In the case of `CCN(CC)CCOC(=O)C(c1ccccc1)c1ccccc1`, the viability decrease (inhibition) is -5.9% (inactive).

Consider `CC1=C(C(=O)O)N2C(=O)[C@@H](NC(=O)[C@H](N)C3=CCC=CC3)[C@H]2SC1`, for which the viability decrease (inhibition) is 34.9% (inactive).

Take `NC(=O)NC1NC(=O)NC1=O` (stereo unspecified): the viability decrease (inhibition) was 0.3% (inactive).

As to `CC(C)NC[C@@H](O)COc1cccc2ccccc12`, the viability decrease (inhibition) is 54.8% (active).

Consider `N=C(N)N`, for which the viability decrease (inhibition) is 1% (active).

Regarding `CCOC(=O)[C@H](CCc1ccccc1)N[C@@H](C)C(=O)N1CCC[C@H]1C(=O)O`, the viability decrease (inhibition) is 12.5% (inactive).
